SMN2 splice enh – enhancers of SMN2 splice variant expression. 2.8% of 210,000 active. Potency, µM (top dose mostly 46.1 µM), inactives show at the top dose activity change, positive = activation, most hits filed as activators. HEK293 SMN2-luciferase splicing reporter, luminescence, 30-36 h; note: % of control where 0% means no effect; nearly all actives have a fitted effect of over 55% in size
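HEK293 cells carry an SMN2 […]–luciferase reporter in which exon 7 inclusion puts luciferase in frame. Cells were plated 10-12 h before compound addition, then incubated 30-36 h at 37C. ONE-Glo luminescence was read; sodium butyrate at 4.5 mM final served as control.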
Rab9 promoter act – activators of Rab9 promoter | Huh7 Rab9 promoter-luciferase reporter, luminescence, 24 h | Potency, µM (top dose mostly 9.22 µM), without a hit: at the top dose activation, negative = inhibition, most hits filed as activators | 2.8% of 320,000 active; note: % of control where 0% means no effect; nearly all actives have a fitted effect of over 60% in size
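Measured in stably transfected Huh7 cells bearing a Rab9 promoter–luciferase construct: 24 h compound treatment at 37 °C, followed by luminescence detection.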
FLuc counter – inhibits or activates purified firefly luciferase, miR-21 counter-screen | 6.9% of 360,000 active | Potency, µM (titrated, usually from 57.5 µM), without a hit: top-dose activity change, negative = inhibition, usual class: inhibitors | AID 588342 | purified FLuc, Km substrates, luminescence inhibition;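 note: plate controls were vehicle for no effect and reference inhibitor for full effect; nearly all actives have a fitted effect of over 55% in size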
Target sequence (P08659 whole entry, looked up): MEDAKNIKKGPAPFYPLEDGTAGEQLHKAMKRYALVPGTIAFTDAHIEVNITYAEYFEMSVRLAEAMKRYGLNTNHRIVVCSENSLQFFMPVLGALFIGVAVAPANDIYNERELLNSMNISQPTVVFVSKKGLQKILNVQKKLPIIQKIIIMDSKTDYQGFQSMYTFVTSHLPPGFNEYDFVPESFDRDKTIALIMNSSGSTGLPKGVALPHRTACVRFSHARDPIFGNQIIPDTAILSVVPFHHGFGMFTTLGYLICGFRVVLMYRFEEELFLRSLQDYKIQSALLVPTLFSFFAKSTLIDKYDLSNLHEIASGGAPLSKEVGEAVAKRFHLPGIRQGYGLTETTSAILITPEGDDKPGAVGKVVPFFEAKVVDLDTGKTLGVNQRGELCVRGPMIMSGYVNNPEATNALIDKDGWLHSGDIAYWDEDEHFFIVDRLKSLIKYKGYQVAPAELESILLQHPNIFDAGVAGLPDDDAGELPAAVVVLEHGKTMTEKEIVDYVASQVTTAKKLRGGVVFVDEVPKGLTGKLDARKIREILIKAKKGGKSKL
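Biochemical qHTS of compounds, final roughly 60 µM downward over six points, against 10 nM purified firefly luciferase using Km concentrations of substrates (10 uM D-luciferin, 10 uM ATP) in Tris acetate pH 7.5 buffer; luminescence output.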
NPC1 prom act – activators of NPC1 promoter; AID 485313; Huh7 NPC1 promoter luciferase reporter, 24 h; 2.4% of 320,000 active; Potency, µM (series often up to 9.22 µM), inactives show top-dose activation, actives largely listed as activators; note: % of control where 0% means no effect; nearly all actives have a fitted effect of over 60% in size
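NPC1 promoter–luciferase Huh7 cells; 24 h compound; luminescence.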
ELG1 genotox – inducers of genotoxicity in HEK293T ELG1-luciferase cells | HEK293T ELG1-luciferase reporter, luminescence, 16 h | Potency, µM (top dose mostly 46 µM), for inactives: top-dose activity change, positive = activation, hits mostly activators | 1.3% of 330,000 active | AID 504466; note: % of control where 0% means no effect; nearly all actives have a fitted effect of over 60% in size
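HEK293T cells expressing luciferase-tagged ELG1 were exposed to compound or DMSO vehicle for 16 hr at 37 °C and 5% CO2. Luciferase activity was then measured with ONE-Glo after 30 min at room temperature.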
KinaseGlo FLuc – blocks Kinase-Glo luciferase, a counter-screen artifact | Q27757 | Kinase-Glo luciferase, ATP luminescence, 8 min | Potency, µM (top dose mostly 38.3 µM), for inactives: top-dose activity change, negative = inhibition, usual class: inhibitors | 0.28% of 200,000 active | AID 1379; note: % is set by controls: 0 for no effect and ±100 for the full control effect; nearly all actives have a fitted effect of over 60% in size
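Compound is pinned into ATP-containing buffer (10 uM ATP, imidazole pH 7.2, 7 mM MgCl2). Kinase-Glo luciferase reagent is then added. Light output is recorded following an 8-min room-temperature incubation.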
* = called active by the depositor; ? = inconclusive; / = no result given. An excerpt weighted towards active compounds, which were near 7.5% of everything screened. Calls come from the whole dose curve; as a rule, active = well fitted curve in the direction sought with a large enough effect; inconclusive = small, poorly fitted or top-dose-only effect, or another doubt; inactive = no such curve, though single readings can be large; an effect the other way counts as inactive or inconclusive. Potency is the fitted concentration of half-maximal effect.

SMILES	SMN2 splice enh	Rab9 promoter act	FLuc counter	NPC1 prom act	ELG1 genotox	KinaseGlo FLuc
Cc1cc(C)c2nc(NNC(=O)c3ccc(S(=O)(=O)N4CCc5ccccc5C4)cc3)sc2c1	-116%	-13%	2%	-2%	?	1%
Cc1ccc(S(=O)(=O)N/N=c2\sc3ccccc3n2C)cc1	21%	-3%	2%	-1%	-2%	0%
COc1ccc(-c2coc3ccc(OC4OC(COC(C)=O)C(OC(C)=O)C(OC(C)=O)C4OC(C)=O)cc3c2=O)cc1 (stereo not given)	/	/	/	/	/	2%
O=C(Nc1ccccc1)C(=O)c1cn(CC(=O)N2CCCCC2)c2ccccc12	8%	0%	13µM*	6%	-1%	-1%
CCc1noc(C)c1C(=O)NNC(=O)COc1ccc(Br)cc1	/	0%	-2%	2%	2%	/
O=C(c1cc(-c2cccc(Br)c2)nc2ccccc12)N1CCCC1	/	1%	15µM*	2%	-12%	/
O=C(Nc1cccc(Cl)c1)Nc1nccs1	-9%	?	19µM*	?	-1%	-1%
O=S(=O)(O)c1cc(O)c2c(O)c(N=Nc3cc(Cl)ccc3O)c(S(=O)(=O)O)cc2c1	/	-10%	21µM*	-7%	-4%	/
COc1ccccc1NC(=O)N1CCC(NC(=O)C2CCCCC2)CC1	/	-2%	1%	-4%	2%	/
CCN(CCCNC(=O)c1nn(-c2ccc(OC)c(Cl)c2)c(=O)c2c1c1ccccc1n2C)c1ccccc1	-9%	/	0%	/	/	/
COc1cccc(OC)c1OCCCOc1cccc2cccnc12	?	3.2µM*	17µM*	?	13%	-8%
CC(C)(O)C#Cc1ccc(C(=O)Nc2ccc3c(c2)OCO3)s1	/	?	8.5µM*	2.8µM*	?	/
COc1ccc(Nc2nnc(SCC3CCCO3)s2)cc1 (stereo not given)	28%	?	19µM*	28%	13%	1%
COc1cc(Cl)ccc1OCc1cc(C(=O)N(C)Cc2nnc(C)o2)no1	/	26%	?	29%	?	/
NC(=O)C1CCN(Cc2ccc(OCc3ccccc3)cc2)CC1	/	?	15µM*	2.5µM*	?	/
NS(=O)(=O)c1cc(C(=O)N=Nc2c(O)[nH]c3ccccc23)ccc1Cl	/	18%	6µM*	21%	4%	/
COc1ccc(S(=O)(=O)N2CCOCC2)cc1NC(=O)c1cc2c(s1)CCCC2	-5%	11%	-22%	-4%	0%	-1%
Cn1cc(Br)c(C(=O)Nc2sc3c(c2C(N)=O)CCC3)n1	41%	18%	11µM*	22%	12%	-7%
C(=N\n1cnnc1)/c1ccc(OCc2cccc3ccccc23)cc1	14µM*	?	?	?	?	7%
CC(=O)c1cccc(NC(=O)Nc2ccc(C(=O)N3CCCC3)cc2)c1	-2%	13%	6.7µM*	26%	-19%	?
CC(/C=N/NC(=O)Cc1cccs1)=C\c1ccco1	15%	?	?	?	10%	0%
Cc1ccccc1-c1nc2sc3c(c2c(=O)n1N)CCCC3	-60%	23%	6.7µM*	18%	2.9µM*	-2%
CCOC(=O)C1(Cc2ccc(OC)cc2)CCN(C(=O)c2cc3ccccc3[nH]2)CC1	19%	2%	15µM*	2%	2%	-2%
COc1cccc(C(c2sc3nc(-c4ccco4)nn3c2O)N2CCN(C)CC2)c1 (stereo not given)	/	/	5%	/	/	/
c1coc(CNc2nc(-c3ccncc3)cs2)c1	16%	15%	?	26%	0%	0%
SMILES	SMN2 splice enh	Rab9 promoter act	FLuc counter	NPC1 prom act	ELG1 genotox	KinaseGlo FLuc
O=C(COc1ccccc1C(=O)c1cnn(-c2ccccc2)c1)Nc1ccc2ccccc2c1	13µM*	?	1.5µM*	?	14%	-3%
O=S(=O)(c1ccccc1)N1CCC2(CCN(c3ccc(-c4ccccc4)cc3)CC2)CC1	-14%	/	/	/	/	-1%
O=C(Nc1ccncc1)c1ccc(Cl)cc1	/	2%	?	-3%	-7%	/
COC(=O)c1ccc(N2NC(=O)/C(=C/c3ccc(OC)c(OC)c3)C2=O)cc1	/	-2%	?	1%	0%	/
COC(=O)c1ccccc1NC(=O)Cn1c(=O)n(CCCC(=O)NCCc2ccc(OC)c(OC)c2)c(=O)c2ccccc21	0%	/	-11%	/	/	/
Cc1ccc(C(=O)/C=C/c2ccc(-c3ccccc3[N+](=O)[O-])o2)cc1	-1%	17%	19µM*	?	11%	-1%
COCCCNC(=O)c1ccc(Cn2c(=O)c3ccccc3n(CC(N)=O)c2=O)cc1	-4%	/	-3%	/	/	/
C/C(=N\Nc1nc(-c2ccccn2)nc2ccccc12)c1ccc(F)cc1	/	-21%	-3%	-20%	-1%	/
CN(C)S(=O)(=O)c1ccc(-c2csc(N/N=C/c3ccc(O)cc3)n2)cc1	/	-34%	11µM*	-20%	?	/
COc1cc2oc(-c3ccc(O)cc3)cc(=O)c2c(OC)c1O	/	1%	24µM*	-2%	16µM*	/
Cc1ccc(C(=O)Nc2nc(=O)n(C)s2)cc1	?	2.8µM*	2.1µM*	3.2µM*	?	-4%
COc1cc(NC(=O)c2c(C)nn(-c3ccc(F)cc3)c2-n2cccc2)cc(OC)c1	/	/	0%	/	/	/
COc1cc2c(cc1NC(=O)c1ccccc1F)CCCC2	22µM*	?	11µM*	7%	?	-1%
CCOc1ccc(NC(=O)c2cccc3c2C(=O)N(CCOC)C3)cc1	-8%	21%	6.7µM*	7%	15%	-3%
Clc1cccc(CSc2ccc(-c3ccco3)nn2)c1	26%	27%	21µM*	12%	8%	-3%

Assay outcomes: PubChem BioAssay, National Center for Advancing Translational Sciences (NCATS)
